Data reported in ChEMBL document CHEMBL2218924, “A broad activity screen in support of a chemogenomic map for kinase signalling research and drug discovery” (Biochem J, 2013).

What follows are compounds tested against T1, Tyrosine-protein kinase Mer (Homo sapiens) (UniProt Q12866). Settings: at 1 µM.
T1 sequence (whole entry): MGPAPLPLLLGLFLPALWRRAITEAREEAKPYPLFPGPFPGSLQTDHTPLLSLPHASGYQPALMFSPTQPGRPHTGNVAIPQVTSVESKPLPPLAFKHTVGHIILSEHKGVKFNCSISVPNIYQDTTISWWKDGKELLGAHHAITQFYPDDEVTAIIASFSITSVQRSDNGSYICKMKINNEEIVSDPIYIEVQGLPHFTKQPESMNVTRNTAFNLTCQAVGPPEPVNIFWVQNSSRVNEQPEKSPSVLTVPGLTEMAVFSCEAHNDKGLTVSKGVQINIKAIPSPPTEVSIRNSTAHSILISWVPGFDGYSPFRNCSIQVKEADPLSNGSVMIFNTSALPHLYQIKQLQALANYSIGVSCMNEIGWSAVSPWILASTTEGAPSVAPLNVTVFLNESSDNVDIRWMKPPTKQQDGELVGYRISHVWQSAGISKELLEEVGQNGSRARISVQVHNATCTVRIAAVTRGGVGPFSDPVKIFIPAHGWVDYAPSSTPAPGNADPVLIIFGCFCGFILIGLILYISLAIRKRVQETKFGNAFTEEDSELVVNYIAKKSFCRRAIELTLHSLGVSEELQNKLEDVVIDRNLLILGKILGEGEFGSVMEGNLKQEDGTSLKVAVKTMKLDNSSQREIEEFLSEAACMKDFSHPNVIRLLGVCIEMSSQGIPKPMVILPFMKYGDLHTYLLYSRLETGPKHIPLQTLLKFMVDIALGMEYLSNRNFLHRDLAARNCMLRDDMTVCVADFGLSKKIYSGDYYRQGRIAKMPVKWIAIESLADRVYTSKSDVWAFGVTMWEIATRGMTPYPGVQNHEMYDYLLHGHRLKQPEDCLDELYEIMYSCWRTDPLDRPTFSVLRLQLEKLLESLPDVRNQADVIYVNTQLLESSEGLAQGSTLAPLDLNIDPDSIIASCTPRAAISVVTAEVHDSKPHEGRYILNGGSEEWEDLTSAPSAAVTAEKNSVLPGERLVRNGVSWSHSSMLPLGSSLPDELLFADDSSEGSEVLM

SMILES | residual activity [%]
CO[C@H]1C[C@@H]2CC[C@@H](C)[C@@](O)(O2)C(=O)C(=O)N2CCCC[C@H]2C(=O)O[C@H]([C@H](C)C[C@@H]2CC[C@@H](O)[C@H](OC)C2)CC(=O)[C@H](C)/C=C(\C)[C@@H](O)[C@@H](OC)C(=O)[C@H](C)C[C@H](C)/C=C/C=C/C=C/1C | 101
Nc1nc(Nc2ccc(S(N)(=O)=O)cc2)nn1C(=S)Nc1c(F)cccc1F | -1
O=C1NC(=O)/C(=C\c2ccc3nccnc3c2)S1 | 111
COc1ccc(CNc2nc(N(CCO)CCO)nc3c2ncn3C(C)C)cc1 | 90
COc1ccc(C(=O)Nc2sc3c(c2C(N)=O)CCCC3)cc1OC | 107
O=C(Nc1cccc(Nc2cc(Nc3cccc(C(F)(F)F)c3)ncn2)c1)C1CC1 | 78
Oc1ccc(Nc2nc(-c3ccc(Cl)cc3)cs2)cc1 | 100
COc1ccc(OC)c2c(=S)c3ccccc3[nH]c12 | 99
O=C1Nc2cc(Br)ccc2/C1=C1/Nc2ccccc2/C1=N\O | 26
Nc1cccc(-c2cc3c(Oc4cccc(O)c4)ncnc3[nH]2)c1 | 81
Oc1n[nH]c2nnc(-c3c(-c4ccccc4)nn4ccccc34)cc12 | 98
COc1cccc(-c2cc(=O)c3ccccc3o2)c1N | 96
Cc1nc2cc3nc(-c4cccs4)cnc3cc2n1C | 103
O=Nc1c(-c2c(O)[nH]c3ccccc23)[nH]c2ccccc12 | -2
O=C1c2ccccc2-[n+]2ccc3c([nH]c4ccccc43)c21 | 95
CNc1cc2c(Nc3cccc(Br)c3)ncnc2cn1 | 96
O=c1cc(-c2cccc3c2Sc2ccccc2S3)oc(N2CCOCC2)c1 | 99
C[C@@H](N)[C@H]1CC[C@H](C(=O)Nc2ccncc2)CC1 | 93

SMILES | residual activity [%]
Cc1nc(-c2ccccc2)c(-c2ccncc2)o1 | 99
CCC(=O)Nc1ccc2ncnc(Nc3cccc(Br)c3)c2c1 | 108
Cn1cnc2cc3c(Nc4cccc(Br)c4)ncnc3cc21 | 79
CC(C)n1cnc2/c(=N/c3cccc(Cl)c3)nc(NCCO)[nH]c21 | 54
Oc1c2ccccc2c2c3c(cccc13)N=N2 | 22
COc1cc2ncnc(Nc3ccc(O)c(Br)c3)c2cc1OC | 69
N#C/C(=C(\N)Sc1ccc(N)cc1)c1ccccc1C(F)(F)F | 94
CCOc1cc2ncnc(Nc3cccc(Br)c3)c2cc1OCC | 84
O=C1NC(=O)c2c1c1c3ccccc3[nH]c1c1[nH]c3cc(Br)ccc3c21 | 87
CC#CC(=O)Nc1cc2c(Nc3ccc(F)c(Cl)c3)ncnc2cn1 | 107
NC(=O)c1ccc2[nH]c(-c3ccc(Oc4ccc(Cl)cc4)cc3)nc2c1 | 95
O=C(Nc1cccc(Nc2nccc(Nc3cccc(C(F)(F)F)c3)n2)c1)C1CC1 | 72
O=c1c2ccccc2[nH]c(=S)n1CCN1CCC(=C(c2ccc(F)cc2)c2ccc(F)cc2)CC1 | 106
Ic1cccc(CSc2nnc(-c3ccncc3)o2)c1 | 69
O=C1NC(=O)/C(=C/c2ccc3c(c2)OC(F)(F)O3)S1 | 110
Cc1ccc(NC2=CC(=O)c3sc(C)nc3C2=O)cc1 | 98
CC(=O)O/N=C1\C(=C2\C(=O)Nc3cc(Br)ccc32)Nc2ccccc21 | 39

What follows are compounds tested against T1, Tyrosine-protein kinase Mer (Homo sapiens). Settings: at 10 µM.

SMILES | residual activity [%]
CO[C@H]1C[C@@H]2CC[C@@H](C)[C@@](O)(O2)C(=O)C(=O)N2CCCC[C@H]2C(=O)O[C@H]([C@H](C)C[C@@H]2CC[C@@H](O)[C@H](OC)C2)CC(=O)[C@H](C)/C=C(\C)[C@@H](O)[C@@H](OC)C(=O)[C@H](C)C[C@H](C)/C=C/C=C/C=C/1C | 93
Nc1nc(Nc2ccc(S(N)(=O)=O)cc2)nn1C(=S)Nc1c(F)cccc1F | -1
O=C1NC(=O)/C(=C\c2ccc3nccnc3c2)S1 | 60
COc1ccc(CNc2nc(N(CCO)CCO)nc3c2ncn3C(C)C)cc1 | 60
COc1ccc(C(=O)Nc2sc3c(c2C(N)=O)CCCC3)cc1OC | 86
O=C(Nc1cccc(Nc2cc(Nc3cccc(C(F)(F)F)c3)ncn2)c1)C1CC1 | 74
Oc1ccc(Nc2nc(-c3ccc(Cl)cc3)cs2)cc1 | 90
COc1ccc(OC)c2c(=S)c3ccccc3[nH]c12 | 85
O=C1Nc2cc(Br)ccc2/C1=C1/Nc2ccccc2/C1=N\O | 4
Nc1cccc(-c2cc3c(Oc4cccc(O)c4)ncnc3[nH]2)c1 | 35
Oc1n[nH]c2nnc(-c3c(-c4ccccc4)nn4ccccc34)cc12 | 105
COc1cccc(-c2cc(=O)c3ccccc3o2)c1N | 101
Cc1nc2cc3nc(-c4cccs4)cnc3cc2n1C | 41
O=Nc1c(-c2c(O)[nH]c3ccccc23)[nH]c2ccccc12 | -3
O=C1c2ccccc2-[n+]2ccc3c([nH]c4ccccc43)c21 | 97
CNc1cc2c(Nc3cccc(Br)c3)ncnc2cn1 | 84
O=c1cc(-c2cccc3c2Sc2ccccc2S3)oc(N2CCOCC2)c1 | 89
C[C@@H](N)[C@H]1CC[C@H](C(=O)Nc2ccncc2)CC1 | 101

SMILES | residual activity [%]
Cc1nc(-c2ccccc2)c(-c2ccncc2)o1 | 88
CCC(=O)Nc1ccc2ncnc(Nc3cccc(Br)c3)c2c1 | 86
Cn1cnc2cc3c(Nc4cccc(Br)c4)ncnc3cc21 | 58
CC(C)n1cnc2/c(=N/c3cccc(Cl)c3)nc(NCCO)[nH]c21 | 10
Oc1c2ccccc2c2c3c(cccc13)N=N2 | 9
COc1cc2ncnc(Nc3ccc(O)c(Br)c3)c2cc1OC | 16
N#C/C(=C(\N)Sc1ccc(N)cc1)c1ccccc1C(F)(F)F | 94
CCOc1cc2ncnc(Nc3cccc(Br)c3)c2cc1OCC | 31
O=C1NC(=O)c2c1c1c3ccccc3[nH]c1c1[nH]c3cc(Br)ccc3c21 | 68
CC#CC(=O)Nc1cc2c(Nc3ccc(F)c(Cl)c3)ncnc2cn1 | 94
NC(=O)c1ccc2[nH]c(-c3ccc(Oc4ccc(Cl)cc4)cc3)nc2c1 | 95
O=C(Nc1cccc(Nc2nccc(Nc3cccc(C(F)(F)F)c3)n2)c1)C1CC1 | 70
O=c1c2ccccc2[nH]c(=S)n1CCN1CCC(=C(c2ccc(F)cc2)c2ccc(F)cc2)CC1 | 88
Ic1cccc(CSc2nnc(-c3ccncc3)o2)c1 | 48
O=C1NC(=O)/C(=C/c2ccc3c(c2)OC(F)(F)O3)S1 | 95
Cc1ccc(NC2=CC(=O)c3sc(C)nc3C2=O)cc1 | 110
CC(=O)O/N=C1\C(=C2\C(=O)Nc3cc(Br)ccc32)Nc2ccccc21 | 6
